Bioassay records from PubChem BioAssay.
BoNT F protease: inhibitors of Botulinum neurotoxin F light chain protease; Multiplex microsphere protease cleavage assay, flow cytometry; inhibition, % at 10 µM; actives 0.22% (n = 360,000); in the data active = inhibition above about 35%, passing the limit was not always enough; inconclusive = no clear call, values can overlap the other calls; also: plate controls were buffer without enzyme for full effect and enzyme alone for no effect
BoNT-A LC inh2: BoNT A light chain protease inhibition. multiplex microsphere protease substrate cleavage, flow cytometry. inhibition, % at 10 µM. actives 0.17% (n = 360,000); also: plate controls were buffer without enzyme for full effect and enzyme alone for no effect
Anthrax LF inh2: inhibitors of Bacillus anthracis lethal factor protease; P15917; multiplex microsphere protease cleavage assay, LF; inhibition, % at 10 µM; actives 0.12% (n = 360,000); also: plate controls were buffer without enzyme for full effect and enzyme alone for no effect
Target sequence (P15917 whole entry, looked up): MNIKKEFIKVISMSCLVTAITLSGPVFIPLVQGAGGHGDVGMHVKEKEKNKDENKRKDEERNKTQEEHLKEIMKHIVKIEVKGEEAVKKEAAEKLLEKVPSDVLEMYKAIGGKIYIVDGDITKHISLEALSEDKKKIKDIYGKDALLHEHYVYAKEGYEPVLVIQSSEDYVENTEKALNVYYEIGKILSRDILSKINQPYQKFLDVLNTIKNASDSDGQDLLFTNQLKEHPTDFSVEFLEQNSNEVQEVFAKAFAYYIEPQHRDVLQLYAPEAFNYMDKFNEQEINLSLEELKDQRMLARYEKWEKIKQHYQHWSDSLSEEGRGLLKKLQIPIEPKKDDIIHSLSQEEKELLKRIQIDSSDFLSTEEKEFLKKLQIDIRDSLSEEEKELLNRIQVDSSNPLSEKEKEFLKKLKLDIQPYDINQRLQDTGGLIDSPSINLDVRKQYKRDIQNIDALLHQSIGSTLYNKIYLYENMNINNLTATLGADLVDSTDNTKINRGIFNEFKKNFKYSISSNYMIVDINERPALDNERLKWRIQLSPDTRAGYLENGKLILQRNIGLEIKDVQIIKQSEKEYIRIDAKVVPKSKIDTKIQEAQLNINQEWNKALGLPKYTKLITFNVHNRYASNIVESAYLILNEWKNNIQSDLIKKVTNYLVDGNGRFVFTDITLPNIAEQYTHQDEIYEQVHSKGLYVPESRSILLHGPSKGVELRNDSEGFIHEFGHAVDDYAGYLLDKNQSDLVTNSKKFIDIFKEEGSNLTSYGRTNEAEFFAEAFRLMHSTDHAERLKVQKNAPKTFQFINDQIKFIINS
GDH-TPI inh: inhibits GDH-TPI coupling enzymes, artifact for Mtb FBA screen; GDH-TPI coupled enzyme counterscreen, NADH absorbance; inhibition, % at 4.8 µM; actives 1.2% (n = 360,000); AID 588335; in the data active = inhibition above about 30%;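 also: 0% = DMSO wells and 100% = wells lacking the enzyme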
Bead autofluor: flagged as autofluorescent in microsphere protease counterscreen; compound autofluorescence counterscreen, microsphere flow cytometry; active compounds read high; fluorescence intensity (concentration not given with the values); actives 3.1% (n = 360,000); in the data active = fluorescence intensity above about 16000; inconclusive = no clear call, values can overlap the other calls
Mtb FBA inh: inhibits M. tuberculosis FBA enzyme. purified M. tuberculosis FBA, fluorescence read-out. P9WQA3. inhibition, % at 1 µM. actives 2.3% (n = 360,000). AID 588726; in the data active = inhibition above about 27%;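 also: 0% = vehicle and 100% = reference inhibitor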
Numbers without * were called inactive; ? = inconclusive; nt = no result given; + = active, no number. An excerpt weighted towards active compounds, which were near 6.6% of everything screened. Rule as the data show it, unless noted: active = inhibition above about 30%; inconclusive = no clear call, values can overlap the other calls; inactive = below that.

SMILES	BoNT F protease	BoNT-A LC inh2	Anthrax LF inh2	GDH-TPI inh	Bead autofluor	Mtb FBA inh
Cc1ccc(OCCSc2nnc(-c3ccncc3)n2C)cc1	-7	0	3	-18	22301*	-3
O=C(c1cnc2n(c1=O)CCS2)N(c1ccccc1)C1CCCCC1	2	0	-4	2	3386	2
CCCCN(CCO)c1ncnc2sc(-c3ccccc3)cc12	-6	-4	16	31*	3038	14
COc1cccc(N/C=C/c2onc(C)c2[N+](=O)[O-])c1	1	1	-3	10	2735	-3
Cc1nnc(NC(=O)c2cc(-c3ccco3)nc3ccccc23)s1	-6	-4	-2	17	?	10
FC(F)(F)c1ccc(Oc2ccc3cc(Br)ccc3c2)nc1	-2	-1	0	1	2112	-2
Cc1cccc(-c2nnc(NC(=O)c3ccco3)s2)c1	-8	-1	4	34*	4936	2
CC(C)(C)c1cc[n+](-c2[nH]c(=O)sc2/C=N/NC([S-])=Nc2ccccc2)cc1	-24	-7	-8	37*	3773	-8
O=C(Nc1ccc(Cl)cc1C(F)(F)F)c1ccccc1	-2	1	0	0	2190	0
CCOc1nc(-c2ccccc2)ccc1-c1noc(-c2cccs2)n1	8	3	0	-2	20998*	1
C=CCn1c(SCC(=O)c2ccc(Br)cc2)nnc1C(CC(C)C)NC(=O)c1cccs1 (stereo unspecified)	-3	?	-1	11	22563*	-1
COc1ccc(N(CC(=O)Nc2ccc(OC)c(Cl)c2)S(=O)(=O)c2c(C)noc2C)cc1	2	2	-11	10	20070*	-2
Cc1ccsc1/C=N/NC(=O)c1ccc(Cn2cc(Br)cn2)o1	-1	-1	-7	35*	9506	2
COc1ccccc1NC(=O)c1ccc(CSc2ccccc2)o1	2	-2	2	3	?	2
CC(=O)COC(=O)CCc1nc2ccccc2[nH]c1=O	-16	-2	-8	7	6760	8
COc1ccccc1N1CCN(C(=O)Oc2ccccc2)CC1	-6	-1	-4	-2	5329	3
Cc1ccc(CCN2CC(C(=O)N3CCN(c4ccc(F)cc4)CC3)CC2=O)cc1 (stereo unspecified)	1	0	0	-2	20552*	5
CS(=O)(=O)c1ccc(-c2cn3cc(C(=O)O)ccc3n2)cc1	2	0	2	3	3993	114*
Cc1c(C(=O)N2CCC(C)(C(=O)NS(=O)(=O)C3CC3)C2)oc2ccccc12 (stereo unspecified)	-2	0	-1	12	2887	2
CCCc1c(C(=O)N/N=C/c2cccc3ccccc23)nnn1-c1nonc1N	0	1	-2	32*	5581	2
O=C(O)CCC(CNS(=O)(=O)c1ccccc1)C(F)(F)F (stereo unspecified)	-7	0	-5	-2	4431	-3
O=C(Nc1ccc(O)cc1)C1CC=CCC1 (stereo unspecified)	-14	?	-4	7	18689*	-2
CCOC(=O)CN1C(=O)C(CC)Oc2ccccc21 (stereo unspecified)	-4	-2	-1	-1	24132*	0
O=C(NC1CCCC1)C1C2C=CC(C2)C1C(=O)N1CCOCC1 (stereo unspecified)	3	?	-2	-5	21400*	0
CCc1cc(=O)oc2cc(OC(C)=O)cc(OC(C)=O)c12	-3	-1	3	23	2692	+
SMILES	BoNT F protease	BoNT-A LC inh2	Anthrax LF inh2	GDH-TPI inh	Bead autofluor	Mtb FBA inh
CCN1C=CC(=C2C(=O)c3ccccc3C2=O)C=C1	-9	-4	-5	27	17505*	-4
O=C(COC(=O)Cc1ccc(S(=O)(=O)N2CCOCC2)s1)Nc1ccc(OC(F)F)cc1	-13	0	2	10	3733	2
CCN1CCN(Cc2c(O)ccc3c2O/C(=C\C=C\c2ccccc2)C3=O)CC1	5	35*	12	22	2071	-6
COc1ccccc1C(=O)C1Nc2ccccc2-c2nnc(SC)nc2O1 (stereo unspecified)	7	4	2	3	21854*	0
CCCCn1nnnc1C(c1ccccc1)N1CCN(c2ncc(C(F)(F)F)cc2Cl)CC1 (stereo unspecified)	-3	0	-7	nt	5600	nt
COc1ccc2c(C)c(Cl)c(=O)oc2c1	-15	-2	-5	16	4897	153*
Cc1cc(C)c2c(n1)nn1c(NCCOCCO)cc(C)nc21	3	0	2	1	4330	+
N=c1oc2ccc(Br)cc2cc1C(=O)NCc1ccc(F)cc1	13	6	11	7	5988	2
CCOC(=O)C(NC(=O)NCc1ccccc1OC)(OCC)C(F)(F)F (stereo unspecified)	3	0	-1	4	2306	5
O=C(Cc1nc(-c2cnccn2)no1)NNC(=O)Nc1ccccc1	?	?	35*	0	4072	1
O=C(NCC1CCCO1)C1CC(=O)N(c2ccccc2)C1 (stereo unspecified)	-3	0	2	2	3066	1
O=C(NNC(=O)c1ccco1)c1cccc([N+](=O)[O-])c1	38*	-1	2	0	4513	-3
CN(C)Cc1c(O)ccc2cc(-c3nc4ccccc4n3C)c(=O)oc12	?	1	12	-7	4382	+
COc1cc(SC)ccc1C(=O)Nc1ccc2ncccc2c1	-10	0	15	14	3708	0
Cc1ccc(NC(=O)CSc2nnc(-c3ccncc3)o2)cc1C	-3	0	4	8	4335	-1
COc1cccc(N2CCN(C(=O)C3CCN(S(=O)(=O)c4ccc5c(c4)CC(C)N5C(C)=O)CC3)CC2)c1 (stereo unspecified)	-1	-1	2	-3	6038	-6
COC(=O)[C@@H](NC(=O)NC(C)CCc1ccccc1)C(C)C (stereo partly specified)	2	-1	0	2	3092	-1
CN1c2ccccc2Oc2ccccc21	-3	0	-1	5	2627	2
COc1ccc(C2CC(c3ccccc3C(F)(F)F)=NN2c2ccc(S(N)(=O)=O)cc2)cc1 (stereo unspecified)	-4	1	-2	-10	3567	+
Cc1cc2cc(NC(=O)c3ccco3)ccc2[nH]1	-48	1	-33	4	2039	0
Nc1nn2cc(-c3ccc(Br)cc3)nc2c2ccccc12	-5	-1	-4	8	5231	146*
